Holding throughout (test): DAPPL (digital affinity profiling via proximity ligation, sequencing); 10 mM Tris-HCl pH 7.5, 50 mM NaCl, 1 mM DTT, 4% glycerol, room temperature, 30 min; GST-TFs on glutathione beads, 16-mer random dsDNA library, 0.1% formaldehyde crosslink after washing; high values mean tight binding
In one test the target is T1, FEV (Homo sapiens, UniProt Q99581 1-238).
T1 sequence: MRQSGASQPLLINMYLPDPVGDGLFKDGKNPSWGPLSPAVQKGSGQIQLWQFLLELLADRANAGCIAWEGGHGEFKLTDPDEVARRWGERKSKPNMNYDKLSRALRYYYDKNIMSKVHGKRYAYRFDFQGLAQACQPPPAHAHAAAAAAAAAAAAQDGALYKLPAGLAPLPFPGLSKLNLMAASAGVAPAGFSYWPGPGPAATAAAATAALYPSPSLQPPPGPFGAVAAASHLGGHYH
As to conditions: protein: recombinant; tags: N-terminal GST; dsDNA, one strand shown. In outline: (§1)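 Sequencing on an Illumina NextSeq500 followed washing, crosslinking with 0.1% formaldehyde, proximity ligation (BsaI/T4 ligase, 1 h, 37 °C) and PCR amplification of pools that had been incubated for 30 min at room temperature with 200 nmole of a random double-stranded 16-mer DNA library in Tris/NaCl/DTT/glycerol buffer. Each pool held DNA-barcoded human transcription factors, expressed in yeast as GST fusions and captured on glutathione beads, plus a tag-only sample. Binding signal is a hexamer's read frequency for a factor divided by its frequency in the tag-only sample.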

In the next test the target is ETV5 (Homo sapiens, UniProt P41161 1-510). As to conditions: protein: recombinant; tags: N-terminal GST; dsDNA, one strand shown. The procedure, abridged: as §1
Another test has as its target HSF1 (Homo sapiens, UniProt Q00613 1-529). As to conditions: protein: recombinant; tags: N-terminal GST; chain copies: 3; dsDNA, one strand shown. The procedure, abridged: as §1
The next test concerns the target T2, SPIC (Homo sapiens, UniProt Q8N5J4 1-248).
T2 sequence: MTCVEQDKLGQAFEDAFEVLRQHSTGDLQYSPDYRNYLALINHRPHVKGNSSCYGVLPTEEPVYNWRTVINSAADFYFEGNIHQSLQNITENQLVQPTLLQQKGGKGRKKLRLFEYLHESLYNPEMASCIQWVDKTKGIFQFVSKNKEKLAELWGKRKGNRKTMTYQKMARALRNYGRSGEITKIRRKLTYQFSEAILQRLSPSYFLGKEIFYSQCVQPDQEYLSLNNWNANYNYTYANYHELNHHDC
To be noted: protein: recombinant; tags: N-terminal GST; dsDNA, one strand shown. In outline: as §1

The target in a further test is ELF4 (Homo sapiens, UniProt Q99607 1-663). To be noted: protein: recombinant; tags: N-terminal GST; dsDNA, one strand shown. The procedure, abridged: as §1
For another test, the target named is T3, ELK4 (Homo sapiens, UniProt P28324-2 1-405).
T3 sequence: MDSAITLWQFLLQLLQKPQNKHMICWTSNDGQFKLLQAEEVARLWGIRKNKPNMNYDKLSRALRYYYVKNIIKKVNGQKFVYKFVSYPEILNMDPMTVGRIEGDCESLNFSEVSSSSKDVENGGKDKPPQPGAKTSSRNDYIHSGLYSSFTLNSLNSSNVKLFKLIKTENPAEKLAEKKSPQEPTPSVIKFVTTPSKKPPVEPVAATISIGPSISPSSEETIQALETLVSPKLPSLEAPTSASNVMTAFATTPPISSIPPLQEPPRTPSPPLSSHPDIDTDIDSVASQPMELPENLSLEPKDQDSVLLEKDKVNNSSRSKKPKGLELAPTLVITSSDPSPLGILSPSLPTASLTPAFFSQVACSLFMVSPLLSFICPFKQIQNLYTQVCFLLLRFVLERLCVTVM
To be noted: protein: recombinant; tags: N-terminal GST; dsDNA, one strand shown. In outline:
as §1

The next test concerns the target T4, ETV2 (Homo sapiens, UniProt O00321 1-342).
T4 sequence: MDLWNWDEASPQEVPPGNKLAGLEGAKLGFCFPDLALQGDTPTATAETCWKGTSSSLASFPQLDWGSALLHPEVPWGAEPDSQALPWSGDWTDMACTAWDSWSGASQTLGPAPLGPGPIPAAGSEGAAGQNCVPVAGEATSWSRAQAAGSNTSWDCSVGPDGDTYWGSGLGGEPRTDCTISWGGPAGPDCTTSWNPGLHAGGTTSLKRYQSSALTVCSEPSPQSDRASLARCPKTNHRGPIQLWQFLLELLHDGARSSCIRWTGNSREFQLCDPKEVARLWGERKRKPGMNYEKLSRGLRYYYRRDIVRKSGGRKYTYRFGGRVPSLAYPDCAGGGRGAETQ
To be noted: protein: recombinant; tags: N-terminal GST; dsDNA, one strand shown. In outline: as §1

The next test concerns the target T5, ELF3 (Homo sapiens, UniProt P78545 1-371).
T5 sequence: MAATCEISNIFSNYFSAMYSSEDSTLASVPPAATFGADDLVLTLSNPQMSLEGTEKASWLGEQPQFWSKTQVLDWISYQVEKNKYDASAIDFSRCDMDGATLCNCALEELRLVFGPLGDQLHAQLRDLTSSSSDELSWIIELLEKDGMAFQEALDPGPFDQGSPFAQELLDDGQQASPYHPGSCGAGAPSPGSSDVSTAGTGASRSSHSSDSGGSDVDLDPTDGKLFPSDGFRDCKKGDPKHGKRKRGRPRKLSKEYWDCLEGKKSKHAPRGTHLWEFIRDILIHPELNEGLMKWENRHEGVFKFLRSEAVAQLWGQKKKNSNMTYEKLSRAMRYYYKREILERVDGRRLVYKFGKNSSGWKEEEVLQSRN
As to conditions: protein: recombinant; tags: N-terminal GST; dsDNA, one strand shown. The procedure, abridged:
as §1

The target in the next test is CRX (Homo sapiens, UniProt O43186 1-299). As to conditions: protein: recombinant; tags: N-terminal GST; dsDNA, one strand shown. The procedure, abridged:
as §1

A further test deals with ETV1 (Homo sapiens, UniProt P50549 1-477). To be noted: protein: recombinant; tags: N-terminal GST; dsDNA, one strand shown. The procedure, abridged:
as §1

A further test has as its target T6, ERF (Homo sapiens, UniProt P50548 1-548).
T6 sequence: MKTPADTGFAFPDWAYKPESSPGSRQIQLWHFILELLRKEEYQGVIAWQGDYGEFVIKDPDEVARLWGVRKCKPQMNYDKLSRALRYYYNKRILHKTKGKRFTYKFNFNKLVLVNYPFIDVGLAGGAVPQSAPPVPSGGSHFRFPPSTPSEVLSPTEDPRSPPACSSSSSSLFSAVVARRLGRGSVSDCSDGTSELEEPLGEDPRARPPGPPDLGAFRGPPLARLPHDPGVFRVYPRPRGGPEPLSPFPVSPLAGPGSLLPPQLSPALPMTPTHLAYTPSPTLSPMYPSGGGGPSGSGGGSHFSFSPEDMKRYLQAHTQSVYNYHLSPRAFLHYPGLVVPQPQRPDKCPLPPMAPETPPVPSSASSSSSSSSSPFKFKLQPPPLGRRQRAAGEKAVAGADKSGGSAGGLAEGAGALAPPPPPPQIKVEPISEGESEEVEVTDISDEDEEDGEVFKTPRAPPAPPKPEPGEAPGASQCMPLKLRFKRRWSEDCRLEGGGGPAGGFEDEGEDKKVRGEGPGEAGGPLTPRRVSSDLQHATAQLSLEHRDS
To be noted: protein: recombinant; tags: N-terminal GST; dsDNA, one strand shown. In outline: as §1

Another test deals with T7, ETV3L (Homo sapiens, UniProt Q6ZN32 1-361).
T7 sequence: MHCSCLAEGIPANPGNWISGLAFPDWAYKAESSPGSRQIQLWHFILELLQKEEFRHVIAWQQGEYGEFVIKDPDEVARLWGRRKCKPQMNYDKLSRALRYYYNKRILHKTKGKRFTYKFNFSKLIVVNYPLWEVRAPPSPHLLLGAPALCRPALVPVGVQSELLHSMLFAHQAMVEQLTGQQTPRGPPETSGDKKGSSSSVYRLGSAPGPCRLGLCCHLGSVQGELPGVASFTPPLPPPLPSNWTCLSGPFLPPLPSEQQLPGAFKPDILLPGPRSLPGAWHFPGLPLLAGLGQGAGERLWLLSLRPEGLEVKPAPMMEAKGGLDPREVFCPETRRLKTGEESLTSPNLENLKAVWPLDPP
To be noted: protein: recombinant; tags: N-terminal GST; dsDNA, one strand shown. The procedure, abridged:
as §1

For another test, the target named is T8, ETS2 (Homo sapiens, UniProt P15036 1-469).
T8 sequence: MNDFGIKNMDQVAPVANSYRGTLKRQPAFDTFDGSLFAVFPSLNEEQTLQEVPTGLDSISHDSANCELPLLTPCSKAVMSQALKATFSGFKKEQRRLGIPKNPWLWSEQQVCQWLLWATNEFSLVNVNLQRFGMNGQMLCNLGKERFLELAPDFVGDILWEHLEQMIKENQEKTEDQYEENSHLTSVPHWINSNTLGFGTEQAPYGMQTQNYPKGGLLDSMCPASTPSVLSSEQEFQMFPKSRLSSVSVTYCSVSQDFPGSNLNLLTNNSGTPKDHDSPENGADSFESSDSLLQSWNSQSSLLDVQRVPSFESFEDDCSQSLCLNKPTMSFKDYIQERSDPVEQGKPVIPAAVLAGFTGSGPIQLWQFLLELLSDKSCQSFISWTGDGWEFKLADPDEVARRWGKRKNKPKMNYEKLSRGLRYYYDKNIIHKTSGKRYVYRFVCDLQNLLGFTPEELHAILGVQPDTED
As to conditions: protein: recombinant; tags: N-terminal GST; dsDNA, one strand shown. The procedure, abridged: as §1

Another test has as its target T9, SPDEF (Homo sapiens, UniProt O95238 1-335).
T9 sequence: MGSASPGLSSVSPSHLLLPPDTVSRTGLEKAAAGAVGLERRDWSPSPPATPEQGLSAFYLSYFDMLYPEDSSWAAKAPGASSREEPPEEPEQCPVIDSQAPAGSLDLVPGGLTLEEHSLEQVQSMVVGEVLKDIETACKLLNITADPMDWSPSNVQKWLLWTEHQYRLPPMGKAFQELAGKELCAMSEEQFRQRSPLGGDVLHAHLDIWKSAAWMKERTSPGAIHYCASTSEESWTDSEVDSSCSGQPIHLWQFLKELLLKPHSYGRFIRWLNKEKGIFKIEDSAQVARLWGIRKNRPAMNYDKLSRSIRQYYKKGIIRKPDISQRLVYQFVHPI
As to conditions: protein: recombinant; tags: N-terminal GST; dsDNA, one strand shown. The procedure, abridged: as §1

A further test deals with T10, ETV7 (Homo sapiens, UniProt Q9Y603 1-341).
T10 sequence: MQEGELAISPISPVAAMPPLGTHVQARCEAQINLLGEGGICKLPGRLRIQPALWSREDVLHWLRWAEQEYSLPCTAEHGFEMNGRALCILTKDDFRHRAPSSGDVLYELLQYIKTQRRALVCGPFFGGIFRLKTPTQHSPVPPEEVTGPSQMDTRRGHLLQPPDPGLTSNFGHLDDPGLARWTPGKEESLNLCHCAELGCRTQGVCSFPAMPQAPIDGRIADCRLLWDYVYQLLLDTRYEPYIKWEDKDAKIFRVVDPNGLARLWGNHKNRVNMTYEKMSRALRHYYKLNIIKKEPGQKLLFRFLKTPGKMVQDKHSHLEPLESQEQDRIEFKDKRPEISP
As to conditions: protein: recombinant; tags: N-terminal GST; dsDNA, one strand shown. The procedure, abridged: as §1

The next test deals with T11, ELF5 (Homo sapiens, UniProt Q9UKW6-2 1-255).
T11 sequence: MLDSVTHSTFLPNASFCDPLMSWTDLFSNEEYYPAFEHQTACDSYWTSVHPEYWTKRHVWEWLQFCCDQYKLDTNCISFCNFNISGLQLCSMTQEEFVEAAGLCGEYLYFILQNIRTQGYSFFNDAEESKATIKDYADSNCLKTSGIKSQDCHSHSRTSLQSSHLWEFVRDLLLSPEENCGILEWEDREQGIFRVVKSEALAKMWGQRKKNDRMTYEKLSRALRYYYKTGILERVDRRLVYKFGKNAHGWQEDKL
As to conditions: protein: recombinant; tags: N-terminal GST; dsDNA, one strand shown. The procedure, abridged: as §1

Another test concerns the target T12, ETV3 (Homo sapiens, UniProt P41162-2 1-143).
T12 sequence: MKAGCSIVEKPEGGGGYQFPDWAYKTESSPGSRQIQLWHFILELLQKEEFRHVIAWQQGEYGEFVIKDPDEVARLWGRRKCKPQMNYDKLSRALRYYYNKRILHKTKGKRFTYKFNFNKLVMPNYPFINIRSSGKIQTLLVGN
As to conditions: protein: recombinant; tags: N-terminal GST; dsDNA, one strand shown. The procedure, abridged:
as §1

The target of the next test is ETV6 (Homo sapiens, UniProt P41212 1-452). To be noted: protein: recombinant; tags: N-terminal GST; dsDNA, one strand shown. In outline:
as §1

Sequence of ETV6 (P41212 whole entry): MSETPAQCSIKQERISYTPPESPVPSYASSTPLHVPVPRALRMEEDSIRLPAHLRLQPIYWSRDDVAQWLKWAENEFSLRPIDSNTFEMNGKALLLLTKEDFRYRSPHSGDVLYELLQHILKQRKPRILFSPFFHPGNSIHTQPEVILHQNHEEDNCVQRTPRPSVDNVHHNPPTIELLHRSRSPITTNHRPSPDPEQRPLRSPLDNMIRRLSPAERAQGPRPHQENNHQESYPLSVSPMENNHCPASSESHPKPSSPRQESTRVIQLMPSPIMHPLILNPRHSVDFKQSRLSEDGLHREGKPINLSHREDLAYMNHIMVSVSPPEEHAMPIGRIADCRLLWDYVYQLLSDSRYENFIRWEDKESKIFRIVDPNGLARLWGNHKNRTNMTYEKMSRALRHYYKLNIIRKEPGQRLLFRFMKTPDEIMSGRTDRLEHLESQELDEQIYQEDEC
Sequence of ETV5 (P41161 whole entry): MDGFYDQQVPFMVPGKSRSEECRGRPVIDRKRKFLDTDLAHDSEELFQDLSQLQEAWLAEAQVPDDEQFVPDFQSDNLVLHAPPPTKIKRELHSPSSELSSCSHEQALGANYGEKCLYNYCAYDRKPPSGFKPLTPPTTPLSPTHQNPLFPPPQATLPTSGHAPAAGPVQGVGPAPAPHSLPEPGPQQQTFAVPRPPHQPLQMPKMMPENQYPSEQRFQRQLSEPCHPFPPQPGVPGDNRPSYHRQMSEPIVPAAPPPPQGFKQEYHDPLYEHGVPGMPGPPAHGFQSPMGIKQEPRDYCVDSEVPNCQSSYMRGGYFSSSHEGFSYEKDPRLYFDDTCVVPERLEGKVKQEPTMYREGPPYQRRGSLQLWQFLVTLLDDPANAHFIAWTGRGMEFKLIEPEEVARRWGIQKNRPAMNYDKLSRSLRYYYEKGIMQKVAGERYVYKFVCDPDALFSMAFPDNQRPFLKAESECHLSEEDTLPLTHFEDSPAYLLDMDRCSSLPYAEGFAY
Sequence of ELF4 (Q99607 whole entry): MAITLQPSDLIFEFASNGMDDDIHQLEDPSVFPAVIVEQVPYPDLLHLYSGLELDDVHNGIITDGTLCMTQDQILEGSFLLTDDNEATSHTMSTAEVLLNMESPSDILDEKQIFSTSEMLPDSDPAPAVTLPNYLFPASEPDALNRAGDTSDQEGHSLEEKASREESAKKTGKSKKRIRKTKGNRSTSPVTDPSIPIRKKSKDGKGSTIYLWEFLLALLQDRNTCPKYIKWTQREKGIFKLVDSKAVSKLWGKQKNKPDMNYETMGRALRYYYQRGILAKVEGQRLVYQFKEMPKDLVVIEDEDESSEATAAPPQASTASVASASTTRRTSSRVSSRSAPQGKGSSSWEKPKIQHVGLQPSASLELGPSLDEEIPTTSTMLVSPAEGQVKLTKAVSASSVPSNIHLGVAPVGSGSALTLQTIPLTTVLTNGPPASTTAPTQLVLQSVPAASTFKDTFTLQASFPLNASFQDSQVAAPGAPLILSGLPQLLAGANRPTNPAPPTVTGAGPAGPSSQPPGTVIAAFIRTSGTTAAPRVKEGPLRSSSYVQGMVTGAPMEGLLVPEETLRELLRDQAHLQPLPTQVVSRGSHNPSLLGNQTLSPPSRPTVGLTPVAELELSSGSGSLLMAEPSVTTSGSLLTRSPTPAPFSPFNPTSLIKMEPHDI
Sequence of ETV1 (P50549 whole entry): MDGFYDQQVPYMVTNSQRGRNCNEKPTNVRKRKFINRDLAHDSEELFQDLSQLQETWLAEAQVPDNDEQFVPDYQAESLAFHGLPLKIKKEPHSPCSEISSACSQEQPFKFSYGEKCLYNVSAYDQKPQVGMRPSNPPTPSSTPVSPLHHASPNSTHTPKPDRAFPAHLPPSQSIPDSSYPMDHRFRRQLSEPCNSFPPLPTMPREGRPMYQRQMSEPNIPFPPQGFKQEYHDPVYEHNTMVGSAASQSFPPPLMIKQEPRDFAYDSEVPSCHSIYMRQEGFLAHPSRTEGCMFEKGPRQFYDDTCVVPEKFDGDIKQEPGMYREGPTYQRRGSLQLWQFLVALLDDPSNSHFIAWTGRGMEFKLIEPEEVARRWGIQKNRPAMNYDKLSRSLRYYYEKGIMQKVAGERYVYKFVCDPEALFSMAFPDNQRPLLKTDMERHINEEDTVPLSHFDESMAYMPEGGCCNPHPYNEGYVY
Sequence of CRX (O43186 whole entry): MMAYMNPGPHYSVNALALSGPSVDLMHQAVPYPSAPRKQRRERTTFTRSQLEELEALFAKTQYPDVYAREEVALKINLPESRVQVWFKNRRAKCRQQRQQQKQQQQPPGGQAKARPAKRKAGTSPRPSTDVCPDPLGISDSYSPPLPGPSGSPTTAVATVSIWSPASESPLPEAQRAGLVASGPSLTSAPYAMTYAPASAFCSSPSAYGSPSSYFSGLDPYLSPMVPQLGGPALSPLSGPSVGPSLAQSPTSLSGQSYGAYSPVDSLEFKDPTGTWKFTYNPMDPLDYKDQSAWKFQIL
Sequence of HSF1 (Q00613 whole entry): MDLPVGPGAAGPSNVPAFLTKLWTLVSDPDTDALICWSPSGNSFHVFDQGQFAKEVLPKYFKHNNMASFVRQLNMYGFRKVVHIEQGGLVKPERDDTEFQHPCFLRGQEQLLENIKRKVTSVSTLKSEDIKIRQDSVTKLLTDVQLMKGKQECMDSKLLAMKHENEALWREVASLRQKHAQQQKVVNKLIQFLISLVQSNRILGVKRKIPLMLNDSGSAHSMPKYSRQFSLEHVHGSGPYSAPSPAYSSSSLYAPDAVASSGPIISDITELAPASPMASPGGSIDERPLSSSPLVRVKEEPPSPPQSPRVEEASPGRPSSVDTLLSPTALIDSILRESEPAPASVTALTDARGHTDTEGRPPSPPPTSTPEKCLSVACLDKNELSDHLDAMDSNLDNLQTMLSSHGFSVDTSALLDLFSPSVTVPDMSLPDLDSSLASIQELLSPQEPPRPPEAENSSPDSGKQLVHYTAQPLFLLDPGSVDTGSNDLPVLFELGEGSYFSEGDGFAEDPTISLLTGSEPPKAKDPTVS

TCCTTC: the binding signal with FEV is 2.2 fold enrichment (6-mer frequency, TF over GST control); with ETV5 it was 2.1 fold enrichment (6-mer frequency, TF over GST control); with HSF1, 2.13 fold enrichment (6-mer frequency, TF over GST control); with SPIC, 2.26 fold enrichment (6-mer frequency, TF over GST control); in the test with ELF4 it was 2.08 fold enrichment (6-mer frequency, TF over GST control); with ELK4, 2.04 fold enrichment (6-mer frequency, TF over GST control). Besides, the binding signal is 2.47 fold enrichment (6-mer frequency, TF over GST control) with ETV2; 1.85 fold enrichment (6-mer frequency, TF over GST control) with ELF3; 1.72 fold enrichment (6-mer frequency, TF over GST control) with CRX; 2.05 fold enrichment (6-mer frequency, TF over GST control) with ETV1; 1.95 fold enrichment (6-mer frequency, TF over GST control) with ERF; 1.9 fold enrichment (6-mer frequency, TF over GST control) with ETV3L. For the same sequence, the binding signal is 2.09 fold enrichment (6-mer frequency, TF over GST control) in the test with ETS2; 2.21 fold enrichment (6-mer frequency, TF over GST control) with SPDEF; 1.92 fold enrichment (6-mer frequency, TF over GST control) with ETV7; 3.06 fold enrichment (6-mer frequency, TF over GST control) with ELF5; 2.21 fold enrichment (6-mer frequency, TF over GST control) with ETV3; 2.31 fold enrichment (6-mer frequency, TF over GST control) in the test with ETV6.

Values taken from PMC7862700, “An all-to-all approach to the identification of sequence-specific readers for epigenetic DNA modifications on cytosine”.
